What all share (assay): NCI-60 one-dose screen, 48 h (100 = growth as untreated, 0 = no growth, -100 = all killed)
Holding throughout (conditions): 10 µM unless noted

For test [1], the system named is SR leukemia.
The subject of test [2] is RPMI-8226 leukemia.
Test [3] concerns OVCAR-8 ovarian.
Test [4] has as its system OVCAR-5 ovarian.
The test system of test [5] is OVCAR-4 ovarian.
Test [6] relates to SK-OV-3 ovarian.
For test [7], the system named is IGROV1 ovarian.
The subject of test [8] is OVCAR-3 ovarian.
In test [9] the test system is HS 578T breast.
In test [10] the test system is NCI/ADR-RES ovarian.
In test [11] the test system is T-47D breast.
Test [12] relates to BT-549 breast.
The subject of test [13] is MDA-MB-435 melanoma.
Test [14] relates to SW-620 colon.
Test [15] has as its system MCF7 breast.
For test [16], the system named is HCT-116 colon.
Test [17] has as its system HCC-2998 colon.
The test system of test [18] is KM12 colon.

Each structure is given as a SMILES string. This is part of a sample that, as a whole, favours compounds with a hit. Of some 83,000 tested, about 20% had one in any assay.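 Plates (96-well) were seeded with cells, treated with compound at one concentration, and incubated for 48 hours before percent growth was determined.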 A number with no mark means an inactive call. Active and inactive are the calls of the source. Rule for the calls: active = growth percent below 10; inactive = the rest.

`NC(N)=Nc1ccc(Oc2cccc(Oc3ccc(Cl)c(C(F)(F)F)c3)c2)cn1`: the growth is -58.9% (active) in test [1]; -49.5% (active) in test [2]; -50.8% (active) in [3]; -74.5% (active) in test [4]; -76.8% (active) in test [5]; 75.8% in test [6]. The growth in test [7] was -81.7% (active); in [8], -95% (active); in test [9], 79.8%; in test [10], -6.8% (active); in [11], 8.88% (active); in test [12] it was 73.9%. Moreover, the growth is -86.8% (active) in test [13]; -76.7% (active) in test [14]; -70.6% (active) in test [15]; -91.5% (active) in test [16]; -80.6% (active) in test [17]; -89.6% (active) in test [18].
For `CCCCNNC(=O)c1ccc(-c2cccc(F)c2F)cc1`, the growth in test [1] is 25.2%; in test [2] it was 5.02% (active); in test [3] it was 20.8%; in [4] it was 24.9%; in [5] it was 41.5%; in test [6], 47.2%. Besides, the growth in [7] is 31.3%; in test [8], 44.6%; in test [9], 41.2%; in test [10], 13.4%; in test [11], 3.16% (active); in [12] it was 58.6%. Besides, the growth in test [13] was 25.4%; in test [14] it was 20.7%; in test [15], 15.9%; in [16], 13.9%; in test [17], 37.9%; in [18] it was 44.6%.
As for `CS(=O)(=O)c1ccc(-n2cc(/C=N/O)c(-c3ccccc3)n2)cc1`, the growth was 30.3% in [1]; 70.9% in test [2]; 84.2% in test [3]; 98.6% in test [4]; 77.6% in [5]; 109% in test [6]. Further, the growth in [7] is -26.2% (active); in test [8], 94.4%; in test [9], 95.4%; in test [10], 84.4%; in test [11] it was 59.1%; in [12], 60.7%. Besides, the growth is 85.9% in test [13]; 104% in [14]; 21.5% in test [15]; 92.1% in [16]; 95.4% in test [17]; 96.9% in test [18].
`O=C1CCC(N2C(=O)c3ccc(NS(=O)(=O)c4ccccc4OC(F)(F)F)cc3C2=O)C(=O)N1` (stereo not drawn): the growth in test [1] is 77.4%; in test [2] it was 61%; in test [3], 10.9%; in test [4], 85.3%; in [5], 22.8%; in test [6] it was 82.3%. For the same compound, the growth in test [7] was 23.5%; in [8] it was 86.2%; in test [9] it was 13.7%; in [10], 19.7%; in [11], 16.2%; in [12], 14.8%. In addition, the growth was 64.4% in [13]; 20.2% in test [14]; 44.5% in test [15]; 96.8% in [16]; 11% in test [17]; 40.6% in test [18].
Regarding `NC(=O)c1c(NC(=O)c2ccc(F)cc2F)sc2c1CCC(=O)C2`, the growth was 35.8% in [1]; 9.53% (active) in test [2]; 44% in [3]; 24.5% in [4]; 27% in test [5]; 103% in test [6]. For the same compound, the growth in test [7] is 50.5%; in test [8], 14.8%; in test [9] it was 43.9%; in [10], 32.7%; in test [11] it was 32.9%; in test [12] it was 42.2%. The growth is 74.1% in test [13]; 19.1% in test [14]; 51.8% in [15]; 11.3% in test [16]; 89.5% in [17]; 17.2% in [18].
For the compound `NC(N)=Nc1ccc(Oc2cccc(NC(N)=Nc3ccc(I)cc3F)c2)cc1`, the growth was 48.1% in test [1]; 62.3% in test [2]; 90.5% in test [3]; 65.5% in test [4]; 81.3% in test [5]; 70.1% in test [6]. In addition, the growth in [7] was 32.9%; in [8], 75.7%; in test [9], 61.1%; in test [10] it was 100%; in [11] it was 75.3%; in test [12] it was 87.6%. The growth in [13] was 85%; in test [14], 89.5%; in test [15], 63.3%; in test [16], 90.5%; in test [17], 102%; in [18], 79.3%.
Regarding `COc1ccccc1NC1=C(Cl)C(=O)c2nc(C)ccc2C1=O`, the growth in test [1] was -27.9% (active); in test [2], -30.4% (active); in test [3], 9.87% (active); in test [4] it was 78.9%; in [5], -98.2% (active); in [6], 88.3%. Also, the growth is -83.5% (active) in [7]; -85.9% (active) in test [8]; 72.1% in test [9]; 7.08% (active) in test [10]; -44.7% (active) in test [11]; 83.5% in test [12]. The growth in test [13] was -86% (active); in [14], -63.1% (active); in test [15] it was -60.4% (active); in test [16], -80.6% (active); in test [17] it was 58.9%; in test [18], 69.4%.
On to `COc1ccc(C2CC(c3ccc(Nc4nc(NCCO)nc(N5CCOCC5)n4)cc3)=Nc3c(N)nc(N)nc3N2)cc1` (stereo not drawn), for which the growth in [1] is 105%; in [2], 108%; in test [3], 99.8%; in test [4], 109%; in test [5] it was 104%; in [6], 109%. Also, the growth in test [7] is 105%; in test [8] it was 101%; in test [9], 91.6%; in [10] it was 107%; in [11] it was 90.5%; in test [12], 99.2%. Also, the growth in [13] is 108%; in test [14], 101%; in test [15] it was 86.2%; in test [16] it was 100%; in test [17], 105%; in [18] it was 89%.
As to `NS(=O)(=O)c1ccc(Nc2nc(N/N=C/c3c[nH]c4ccccc34)nc(Nc3ccccc3)n2)cc1`, the growth in test [1] was 12.1%; in test [2], -5.69% (active); in test [3] it was 37.8%; in test [4], 87.8%; in test [5] it was 59.7%; in test [6] it was 90.8%. For the same compound, the growth in test [7] was 33.9%; in test [8] it was 26.7%; in test [9], 42.2%; in test [10] it was 93.5%; in test [11] it was 35.3%; in [12] it was 48.8%. Also, the growth is 31.3% in test [13]; 49% in test [14]; 18.8% in [15]; 15.9% in test [16]; 52.6% in [17]; 27.3% in test [18].
For `CCCn1cnc2c(c1=N)C(c1ccc(Cl)cc1)c1sc3c(C)cccc3c1O2` (stereo not drawn), the growth in [1] is 12.6%; in [2], 1.37% (active); in test [3], 23.5%; in test [4] it was 34.2%; in test [5], 89.2%; in [6], 44.2%. Moreover, the growth in test [7] is 23.7%; in [8], 2.26% (active); in test [9], 15.4%; in test [10], 7.18% (active); in [11], 45.9%; in test [12], 18%. Besides, the growth in [13] was -40% (active); in test [14] it was 25.8%; in test [15], 17.4%; in test [16], 9.34% (active); in test [17] it was 15.3%; in [18], 10.9%.
Consider `CCCCCc1ccc(S(=O)(=O)Nc2cccc(-c3csc(NC(=O)CCCCCN4CCN(CCO)CC4)n3)c2)cc1`, for which the growth in [1] was -19.2% (active); in test [2] it was 7.46% (active); in test [3] it was 96.7%; in test [4], 91.6%; in test [5] it was 80.8%; in test [6] it was 96.8%. Further, the growth in [7] was 84.5%; in test [8], 75.6%; in test [9], 86.1%; in test [10], 99.6%; in test [11] it was 73.5%; in test [12], 102%. Further, the growth in test [13] was 36.8%; in test [14], 25.6%; in [15] it was 19.8%; in test [16], 30.3%; in [17] it was 41.5%; in [18], 88%.
Regarding `CCn1c(SCC(=O)Nc2cccc(C(=O)/C=C/c3cc(OC)c(OC)c(OC)c3)c2)nc2ccccc2c1=O`, the growth in test [1] is 5.81% (active); in [2], -7.09% (active); in test [3], 34.3%; in test [4], 27.7%; in test [5] it was 39.9%; in test [6], 102%. Moreover, the growth in test [7] is 13%; in [8], 14.3%; in test [9] it was 59.3%; in test [10], 14.1%; in test [11], 49.3%; in test [12] it was 52.8%. The growth in test [13] was 36.7%; in test [14], 14.9%; in [15] it was 19.9%; in test [16] it was -28.8% (active); in test [17] it was 42.2%; in test [18] it was 44.6%.
Turning to `CS(=O)(=O)c1ncc(-c2ccccc2)cn1`, the growth in [1] was 70.9%; in test [2] it was 108%; in test [3], 99.3%; in test [4], 103%; in [5] it was 98.6%; in [6], 108%. Besides, the growth is 99.5% in test [7]; 90.7% in [8]; 111% in test [9]; 103% in test [10]; 94.4% in test [11]; 93.4% in test [12]. Also, the growth in test [13] is 95.2%; in [14], 113%; in test [15], 91.9%; in test [16] it was 96.9%; in test [17], 104%; in [18] it was 100%.
`CS(=O)(=O)Nc1cc(-c2ccc3ncc(C#N)c(Nc4cccc(Cl)c4F)c3c2)cnc1Cl`: the growth in [1] is 1.4% (active); in test [2], -36.9% (active); in [3], 10.6%; in [4], 21.2%; in test [5] it was 19.1%; in [6] it was -18.2% (active). Moreover, the growth is -43.8% (active) in test [7]; -12.8% (active) in test [8]; -26.6% (active) in test [9]; 33.7% in [10]; -8.48% (active) in test [11]; -4.23% (active) in test [12]. Further, the growth is 3.99% (active) in [13]; 4.99% (active) in test [14]; 3.98% (active) in test [15]; -14.8% (active) in test [16]; -22.1% (active) in test [17]; 3.37% (active) in test [18].
For the compound `Cc1ccc(-n2cc(/C=N/NC(=O)c3ccncc3)c(-c3ccc(S(C)(=O)=O)cc3)n2)cc1`, the growth is 63.5% in test [1]; 96.5% in [2]; 98.7% in [3]; 103% in [4]; 102% in test [5]; 96.1% in [6]. In addition, the growth in [7] was 77.8%; in test [8], 82.3%; in test [9] it was 90.3%; in test [10], 51.7%; in [11], 93.1%; in test [12] it was 74.1%. In addition, the growth in test [13] is 23.6%; in test [14], 64.6%; in [15], 72.2%; in [16], 61.1%; in test [17], 98.1%; in [18], 58%.
As to `Cn1ccnc1C(=O)/C=C/c1ccc(NC(=O)c2c(F)c(F)c(F)c(F)c2F)cc1`, the growth was 70.2% in test [1]; 80.6% in [2]; 102% in test [3]; 111% in test [4]; 106% in test [5]; 129% in [6]. The growth in test [7] is 98.9%; in [8], 107%; in [9], 112%; in test [10], 108%; in test [11], 103%; in [12], 98.2%. The growth in [13] is 107%; in [14], 105%; in test [15], 70.8%; in test [16] it was 101%; in test [17], 125%; in test [18], 105%.

These data come from PubChem BioAssay (NCI).
